NALP1 yeast inh: blocks the NALP1 inflammasome reconstituted in yeast. 280,000 compounds, 0.61% hits. inhibition, % at 10 µM. S. cerevisiae NALP1/ASC/caspase-1 growth, X-gal OD620, 72 h. AID 2071; in the data active means inhibition mostly above about 24%, no sharp cut-off; inactive means mostly below about 32%
PERK inh: human PERK inhibition, primary cell-based screen; 220,000 compounds, 0.17% hits; CHO PERK-DD fusion, SEAP luminescence translation reporter; AID 1416; Q9NZJ5; inhibition, % at 5.6 µM;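 active means inhibition above the mean inhibition of all tested compounds plus 3 SD, set separately per screening campaign, cut at about 2.9% in these data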;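 further: PERK kinase domain activated by AP20187 dimerizer at 100 nM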
CR mimetic SO: lowers age-related superoxide in aged yeast cells; AID 2690; 330,000 compounds, 0.18% hits; superoxide response (% of plate mean), % at 10 µM; S. cerevisiae aged cells, superoxide DHE fluorescence; active compounds read low;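 active means superoxide response under a set limit, about three screen SD below normal, cut at about 65% in these data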;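 further: yeast aged for seven days with compound at 30 °C before DHE staining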
Rce1 inh: blocks yeast Ras-converting enzyme. yeast membranes, quenched prenylated peptide cleavage fluorescence. calls only. 290,000 compounds, 0.27% hits. Q03530;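 active means fall in fluorescence gain of 50% or more versus controls, with final raw signal at or below 3038400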
Target sequence (Q03530 whole entry, looked up): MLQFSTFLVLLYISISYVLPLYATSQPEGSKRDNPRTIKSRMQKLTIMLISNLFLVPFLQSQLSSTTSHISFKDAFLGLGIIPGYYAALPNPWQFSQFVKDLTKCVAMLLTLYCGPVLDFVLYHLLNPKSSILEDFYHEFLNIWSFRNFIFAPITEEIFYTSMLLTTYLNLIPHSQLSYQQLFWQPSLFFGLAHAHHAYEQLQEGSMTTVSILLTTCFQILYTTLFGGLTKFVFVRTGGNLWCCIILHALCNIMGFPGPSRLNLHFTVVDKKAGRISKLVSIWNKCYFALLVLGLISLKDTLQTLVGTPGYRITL
V-ATPase pHluor: alters yeast V-ATPase proton transport; S. cerevisiae, pHLuorin cytosolic pH fluorescence; response, % at 10 µM; 350,000 compounds, 0.37% hits; AID 504577; in the data active means response mostly above about 7.3%, no sharp cut-off; inactive means mostly below about 5.4%; further: actives read high
NALP3 yeast inh: inhibitors of NALP3 inflammasome in yeast | Yeast reconstituted NLRP3/ASC/caspase-1, beta-gal luminescence, 24 h | inhibition, % at 10 µM | 330,000 compounds, 0.39% hits;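 active means inhibition of 50% or more; inactive means inhibition below 50%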
Large screens that a line does not name were inactive. Only some compounds are listed: those with a hit (about 1.6% of all), similar ones and a draw of the others.

COCC#Cc1ccc2c(c1)O[C@@H](CN(C)S(=O)(=O)c1cccc(F)c1)[C@@H](C)CN([C@H](C)CO)S2(=O)=O	none (no result: NALP1 yeast inh, PERK inh, CR mimetic SO, Rce1 inh, NALP3 yeast inh)
CC1=C(C(=O)N2CCOCC2)CC(CC(=O)NCCCCc2ccccc2)C(=O)N1Cc1ccc(C(C)(C)C)cc1 (stereo unspecified)	none (no result: NALP1 yeast inh, PERK inh, CR mimetic SO, Rce1 inh, NALP3 yeast inh)
O=C1NC[C@H](c2ccccc2)OC(=O)[C@H](Cc2ccc(F)cc2)C/C=C\C[C@H]1CC(=O)N(CCO)Cc1ccccc1	none (no result: NALP1 yeast inh, PERK inh, Rce1 inh)
CCOC(=O)c1ccc(N2C(=O)CC(N3CCOCC3)C2=O)cc1 (stereo unspecified)	NALP1 yeast inh 30.0
COc1ccc(OCCCC(=O)Nc2ccc3c(c2)OCO3)cc1	V-ATPase pHluor 16
COc1ccc(-c2cc(C(F)(F)F)n3nc(C(N)=O)cc3n2)cc1	none (no result: NALP1 yeast inh, PERK inh, CR mimetic SO, Rce1 inh, NALP3 yeast inh)
COc1cccc(NC(=O)c2cc([N+](=O)[O-])ccc2NC(=O)CNCC2CCCO2)c1 (stereo unspecified)	CR mimetic SO 64
COc1ccccc1NS(=O)(=O)CC12CCC(CC1=O)C2(C)C (stereo unspecified)	NALP1 yeast inh 41.5
Cn1c(=O)cc(C(=O)N/N=C/c2ccc(Cl)cc2)[nH]c1=O	PERK inh 2.9
COC(=O)c1cc(OC)c(OC)cc1NC(=O)CCN1C(=O)C2CCCCC2C1=O (stereo unspecified)	none (no result: NALP1 yeast inh, PERK inh, CR mimetic SO, Rce1 inh, NALP3 yeast inh)
O=C(COC(=O)c1c(Cl)ccc(Cl)c1Cl)NCC1CCCO1 (stereo unspecified)	none (no result: NALP1 yeast inh, PERK inh, Rce1 inh)
CC1C(c2ccccc2)OCCN1C(=S)Nc1ccc(S(=O)(=O)N2CCCCC2)cc1 (stereo unspecified)	none (no result: NALP1 yeast inh, PERK inh, CR mimetic SO, Rce1 inh, NALP3 yeast inh)
Cc1ccc(S(=O)(=O)N2CCOCC2)cc1C(=O)Nc1ccc(C(N)=O)cc1	V-ATPase pHluor 16
CC(CN1CCOCC1)OC(=O)C1COc2ccccc2O1 (stereo unspecified)	NALP1 yeast inh 28
CCC(CC)C(=O)Nc1cccc(C(=O)Nc2nnc(C)s2)c1	V-ATPase pHluor 211
O=C(CS(=O)(=O)c1ccc(Cl)cc1)Nc1nccs1	none (no result: NALP1 yeast inh, PERK inh, CR mimetic SO, Rce1 inh, NALP3 yeast inh)
O/N=C/c1cccc[n+]1CCCCCC[n+]1ccccc1/C=N/O	none (no result: PERK inh)
COc1ccc(C(=O)Oc2ccc3ccc(=O)oc3c2)cc1OC	none (no result: PERK inh)
COCCOC(=O)/C(=C/c1ccc(OC(=O)c2ccccc2)cc1)C(C)=O	NALP1 yeast inh 61
O=[N+]([O-])c1ccc(-c2ccn[nH]2)o1	NALP1 yeast inh 67
COc1ccc(CN2C(=O)C(CC(=O)NCC3CCCCC3)CC(C(=O)N(C)C)=C2C)cc1 (stereo unspecified)	none (no result: NALP1 yeast inh, PERK inh, CR mimetic SO, Rce1 inh, NALP3 yeast inh)
O=C(N/N=C/c1ccccc1)c1ccco1	none
Oc1ccc(Cl)cc1-c1cc(C(F)(F)C(F)F)nc(-c2ccccc2)n1	NALP1 yeast inh 43
O=C(Nc1ccccc1)C1CCCCC1	none
CCOC(=O)c1c(C)[nH]c(C(=O)COC(=O)/C=C/c2ccc(OC(F)F)cc2)c1C	none
CCCNC(=O)c1ccc2snnc2c1	none
Cc1ccc(C(=O)O/N=C\c2ccc(N3CCOCC3)c([N+](=O)[O-])c2)cc1	none
CCN(CC)C(=O)C1=C(C)N(CCCOC)C(=O)C(CC(=O)NCCCN(C)C)C1 (stereo unspecified)	none (no result: NALP1 yeast inh, PERK inh, CR mimetic SO, Rce1 inh, NALP3 yeast inh)
O=C1CC(N2CCCN(C3CC(=O)N(c4ccc(F)cc4)C3=O)CC2)C(=O)N1c1ccc(F)cc1 (stereo unspecified)	NALP1 yeast inh 39.1
Cc1ccc(S(=O)(=O)NC2CCCC2)cc1C	NALP1 yeast inh 38.6
O=C(O/N=C\c1ccc(N2CCCCC2)c([N+](=O)[O-])c1)c1ccc(Cl)cc1Cl	PERK inh 3.0
CCCCN1C(=O)C(CC(=O)NCCc2ccccn2)CC(C(=O)N(C(C)C)C(C)C)=C1C (stereo unspecified)	none (no result: NALP1 yeast inh, PERK inh, CR mimetic SO, Rce1 inh, NALP3 yeast inh)
Cc1nc(NC(=O)c2cc3c(s2)CCCCC3)sc1C(=O)N(C)C	none
COc1ccc(C(=O)NC(=S)NNC(=O)c2ccc3ccccc3n2)cc1	CR mimetic SO 63 (no result: Rce1 inh)
COc1cccc(C(=Cc2ccc([N+](=O)[O-])cc2)C(=O)O)c1	none (no result: NALP1 yeast inh, PERK inh, CR mimetic SO, Rce1 inh, NALP3 yeast inh)
C=C[C@H]1CN2CC[C@H]1C[C@H]2[C@H](O)c1ccnc2ccc(OC)cc12	none (no result: NALP1 yeast inh, PERK inh)
N#CC(c1ccccc1)C(CC(=O)c1ccccc1)c1ccccc1 (stereo unspecified)	none (no result: NALP1 yeast inh, PERK inh, CR mimetic SO, Rce1 inh, NALP3 yeast inh)
CC1=CC(=O)C=CC1(C)C(Cl)Cl (stereo unspecified)	NALP1 yeast inh 23
CCOC(=O)C1=C(C)N(CCCC(=O)O)C(=O)NC1c1ccccc1OC(=O)c1cccs1 (stereo unspecified)	Rce1 inh active (no result: NALP1 yeast inh, PERK inh, CR mimetic SO, V-ATPase pHluor)
CCN(CC)c1ccc(C(=O)c2ccccc2C(=O)O)c(O)c1	Rce1 inh active
CC(C)(C)c1cc(O)c(C(C)(C)C)cc1O	CR mimetic SO 52.0 (no result: NALP1 yeast inh, PERK inh, V-ATPase pHluor)
O=C(CN1CCN(C(C(=O)Nc2cc(C(F)(F)F)ccc2Cl)c2ccccc2)CC1)NC1CC1 (stereo unspecified)	none (no result: NALP1 yeast inh, PERK inh, CR mimetic SO, Rce1 inh, NALP3 yeast inh)
Cc1ccc(S(=O)(=O)N2CCCCC2)cc1NC(=O)COC(=O)c1ccc2c(c1)OCO2	V-ATPase pHluor 18
